Experimental data published in PubChem BioAssay (NCATS).
Records with an inconclusive call do not appear. Entries that show only a call come without a potency. The source made the active and inactive calls. Calls come from the whole dose curve.

assay: Cytotoxicity counterscreen for inhibitors of SARS-CoV-2 cell entry (AID 1645845); conditions: cell viability (SARS-CoV-2 entry assay cells); series mostly up to 57.1 µM; note: nearly all actives have a fitted effect of over 50% in size
In short: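 HEK293-ACE2 cells (Expi293F stably expressing human ACE2) seeded overnight, then compound for 1 h plus 48 h at 37C. Viability as ATP content by luminescence; normalized to wells with cells and media-only wells.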
Potency is the fitted concentration of half-maximal effect.

| SMILES | Potency |
| --- | --- |
| Cc1sc2c(c1C)C(c1ccc(Cl)cc1)=N[C@@H](CC(=O)Nc1ccc(OCCOCCOCCOCCNc3cccc4c3C(=O)N(C3CCC(=O)NC3=O)C4=O)cc1)c1nnc(C)n1-2 (some centres undefined) | inactive |
| Nc1ncc(C(=O)NC2CN(C(=O)C3CC3)C2)c2ccc(-c3cccc(F)c3)nc12 | inactive |
| COc1cc(OC)c2c(=O)[nH]c(-c3cc(C)c(OCCO)c(C)c3)nc2c1 | inactive |
| CC(C)C[C@H](CO)Nc1nc(S[C@@H](C)c2ccccc2)nc2nc(N)sc12 | 31.6 µM (active) |
| Cc1ccc(C(=O)Nc2ccc(CN3CCN(C)CC3)c(C(F)(F)F)c2)cc1C#Cc1cnc2[nH]ncc2c1 | 31.6 µM (active) |
| CNc1ncc2cc(-c3cc(NC(=O)NCCC(C)(C)C)c(F)cc3C)c(C)nc2n1 | inactive |
| CC#CC(=O)N1CCC[C@H]1c1nc(-c2ccc(C(=O)Nc3ccccn3)cc2)c2c(N)nccn12 | inactive |
| Cc1cc(-n2c(=O)ccc3cnc4[nH]ccc4c32)ccc1F | inactive |
| COc1cc2ncnc(Nc3ccc(O)c(Br)c3)c2cc1OC | inactive |
| O=C(Nc1ccc(OC(F)(F)Cl)cc1)c1cnc(N2CC[C@@H](O)C2)c(-c2ccn[nH]2)c1 | inactive |
| NC(=O)c1cnc2[nH]ccc2c1NC1C2CC3C[C@H]1CC(O)(C3)C2 (some centres undefined) | inactive |
| CC(C)NC(=O)N1CC[C@H](N=C2Nc3cc(F)ccc3N(CC(F)F)c3ccc(Cl)cc32)C1 | inactive |
| O=C(O)c1ccc(O)c2ncccc12 | inactive |
| COc1cc2c3c(n(CCCN4CCOCC4)c(=O)c2cc1OC)-c1cc2c(cc1C3=O)OCO2 | inactive |
